Shown are actives, neighbours in structure and some others; about 9% of the full set was active somewhere.
BAZ2B block = blocks human BAZ2B. Q9UIF8. AlphaScreen BAZ2B-H3K14Ac peptide displacement. Potency, µM (series often up to 114 µM), for the others: top-dose activity change, negative = inhibition, hits mostly inhibitors. 4.4% of 360,000 active; note: % is set by controls: 0 for no effect and ±100 for the full control effect; nearly all actives have a fitted effect of over 60% in size
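Protein-peptide AlphaScreen: BAZ2B 50 nM, b-H3K14Ac 50 nM, 1x PBS pH 7.4 + 0.01% Tween-20. Preincubation 30 min RT; cpd 30 min RT (top 110 uM); beads 20 min RT, light-protected.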
PLK1 PBD block = blocks phosphopeptide binding to human PLK1 polo-box domain. Plk1 PBD binding of FITC phosphopeptide, fluorescence polarization. Potency, µM, without a hit: max response, negative = inhibition, most hits filed as inhibitors. 2.8% of 360,000 active. AID 720504; note: series mostly up to about 57 µM; % is set by controls: 0 for no effect and ±100 for the full control effect; nearly all actives have a fitted effect of over 65% in size
HP1b chromo inh = blocks HP1-beta chromodomain binding to methylated histone tails; AlphaScreen HP1-beta / biotin-H3K9me3 peptide binding; Potency, µM (top dose mostly 114 µM), for inactives: at the highest dose activity change, negative = inhibition, most hits filed as inhibitors; 0.56% of 390,000 active; note: nearly all actives have a fitted effect of over 70% in size
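HP1-beta protein (50 nM final) preincubated 30 min at room temperature with biotinylated H3(1-18)K9me3 peptide (50 nM) in PBS pH 7.4, 0.01% Tween-20, then compound added for 30 min. AlphaScreen streptavidin donor/nickel chelate acceptor beads (10 ug/mL final), 30 min dark, luminescence read.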
G9a block = inhibitors of human histone lysine methyltransferase G9a. Q96KQ7. G9a H3K9 monomethylation, AlphaScreen, 2 h. Potency, µM (top dose mostly 102 µM), for the others: top-dose activity, negative = inhibition, actives largely listed as inhibitors. 8.8% of 350,000 active; note: % is set by controls: 0 for no effect and ±100 for the full control effect; nearly all actives have a fitted effect of over 75% in size
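Signal arises when biotinylated H3K9 peptide, once monomethylated, bridges streptavidin donor and antibody-captured acceptor beads. Enzyme at 20 nM was preincubated 15 min with test compounds; peptide 500 nM and SAM 20 uM then reacted for 2 h.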
12-LOX inh = inhibitors of human 12S-lipoxygenase ALOX12; 1.1% of 580,000 active; P18054; Potency, µM (titrated, usually from 108 µM), without a hit: at the top dose activity change, negative = inhibition, hits mostly inhibitors; purified 12hLO, xylenol orange hydroperoxide absorbance; note: % is set by controls: 0 for no effect and ±100 for the full control effect
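Purified human 12hLO at 150 nM in 25 mM Hepes, 0.01% Triton X-100, pH 7.0, preincubated 15 min at room temperature with compound. Reaction started with 40 uM arachidonic acid, 30 min at room temperature. Hydroperoxide measured by Fe-xylenol orange, 573/405 nm absorbance ratio.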
JMJD2A Tudor = inhibitors of human JMJD2A Tudor domain; AlphaScreen JMJD2A-Tudor / H3K4me3 peptide binding; Potency, µM (highest dose often 114 µM), inactives show at the highest dose activity change, negative = inhibition, usual class: inhibitors; 4.4% of 390,000 active; note: % is set by controls: 0 for no effect and ±100 for the full control effect; nearly all actives have a fitted effect of over 50% in size
* hit, by the source's call; i = inactive; ? = inconclusive; . = not tested or not shown; [ ] = dose if it differs, or a comment. Calls come from the whole dose curve; as a rule, active = well fitted curve in the direction sought with a large enough effect; inconclusive = small, poorly fitted or top-dose-only effect, or another doubt; inactive = no such curve, though single readings can be large; an effect the other way counts as inactive or inconclusive. Potency is the fitted concentration of half-maximal effect.

SMILES | BAZ2B block | PLK1 PBD block | HP1b chromo inh | G9a block | 12-LOX inh | JMJD2A Tudor
Cc1n[nH]c(=O)c2c(NC(=O)COC(=O)c3cccc(OC(F)F)c3)oc(C)c12 | 15.3% | -24.3% | 44.4% | 10µM* | -13.8% | -9.7%
[O-]/C(=C(\C(=S)Nc1ccc(SC(F)F)cc1)[n+]1cccc(CO)c1)c1ccc(Cl)s1 | 31.6µM* | ? | -12.8% | 25.1µM* | -6.8% | ?
CCCNC(=O)c1ccc2c(c1)S(=O)(=O)c1ccccc1C2=O | -11.1% | -15.0% | 13.4% | . | 24.3% | -13.6%
O=C(COC(=O)Cc1cn2ccsc2n1)NC12CC3CC(CC(C3)C1)C2 | 6.5% | -23.0% | -10.5% | 15.4% | ? | -2.3%[11.4 µM]
Cc1ccc(NC(=O)COC(=O)Cc2c[nH]c3ccccc23)cc1F | -34.9% | -0.4% | 8.7% | 35.5µM* | ? | ?
Cc1cc(=O)[nH]c(SCc2cn3ccccc3n2)n1 | -18.3% | -19.3% | 32.5% | 50.1µM* | ? | -7.0%
COC(=O)C1=C(C(=O)OC)[C@@H]2N(C)c3ccc(OC)cc3[C@@]23C[C@@H](C(=O)OC)N(C(=O)C2CCC2)C3=N1 | 11.2µM* | -7.5% | ? | ? | . | 25.1µM*
COc1ccc(C(=O)N2CCC(n3cc(-c4nc(C(C)C)no4)nn3)CC2)c(OC)c1 | . | . | . | . | 18.0% | .
CCN1CCN(c2ccc(S(=O)(=O)N3CCCCC3)cc2NC(=O)c2cccc(C(F)(F)F)c2)CC1 | -9.5% | -1.7% | -11.4% | 12.6µM* | ? | -34.5%
Cc1onc(-c2ccccc2Cl)c1C(=O)Nc1cccc(-c2nc3ncccn3c2C)c1 | -16.3% | -5.2% | 31.2% | 12.8% | -3.4% | -17.1%
CS(=O)(=O)Nc1cccc(-c2cnc3ccccc3n2)c1 | 0.7% | -12.4% | 15.7% | 44.7µM* | -0.8% | -13.6%
COc1ccc(C(=O)NC(=S)N2CCC(C)CC2)cc1 | -20.4% | -8.7% | 18.6% | 15.8µM* | ? | -12.2%
CCOC(=O)c1cc(S(=O)(=O)Nc2ccc(F)cc2F)cn1C | -12.2% | -13.1% | 22.1% | . | -15.2% | -11.0%
COC(=O)C1CCN(S(=O)(=O)c2cc3c4c(c2)C(C)C(=O)N4CCC3)CC1 (centres undefined) | -24.3% | . | 10.8%[57 µM] | ? | ? | -16.2%
CCOC(=O)c1cc(-c2ccccc2)sc1NC(=O)C(C)Sc1nnc(C)s1 (centres undefined) | -4.3% | 3.5% | 19.0% | 0.7%[59 µM] | -10.8% | -2.7%
Cc1ccc(Cc2c(-c3ccc(C)cc3)nc3ccc(Cl)cn23)cc1 | . | -1.7% | . | . | ? | .
COc1ccc(OC)c2sc(N3CCN(C(=O)c4ccc5c(c4)CCCC5)CC3)nc12 | 39.8µM* | . | ? | ? | ? | ?
CC(C)(C)CN1CCNC[C@H]1Cc1cccc2ccccc12 | -38.9% | 1.4% | 34.5% | 2.3%[2.33 µM] | 1.5% | -27.7%
COC(=O)c1ccc(C2Nc3c(C)cc(C)cc3C3C=CCC32)cc1 (centres undefined) | 79.4µM* | . | 1.6% | 4.47µM* | -3.9% | ?
Cc1cc(C)c(NC(=O)CN(C)S(=O)(=O)c2ccc3c(c2)c(=O)n(C)c(=O)n3C)c(C)c1 | -1.2% | . | 25.1% | 6.2%[59 µM] | -12.5% | -16.5%
O=C(NCCCN1CCOCC1)c1ccc2c(c1)N(Cc1cccc(Cl)c1)C(=O)c1ccccc1S2 | ? | . | 5.4% | -7.8%[59 µM] | ? | -30.3%
CC(CNC(=O)Cn1nc(C(N)=O)c2ccccc2c1=O)(c1ccccc1)c1ccccc1 | . | . | . | . | 31.6µM* | .
O=C(Nc1ccc(Cl)c(Cl)c1)C1C2C=CC3(O2)C1C(=O)N(CCN1CCCCC1)C3C(=O)NC1CCCCC1 (centres undefined) | 1.7% | 1.1% | 11.9% | 44.7µM* | 1.5% | -12.9%
CCOC(=O)c1cc(S(=O)(=O)N2CCN(c3cc(Cl)ccc3C)CC2)[nH]n1 | ? | . | 16.3%[57 µM] | 12.6µM* | ? | ?
O=[N+]([O-])c1ccc(Cl)c(S(=O)(=O)Nc2ccc(S(=O)(=O)N3CCOCC3)cc2)c1 | -2.0% | -6.7% | 28.4% | 44.7µM* | -1.1% | -1.8%
SMILES | BAZ2B block | PLK1 PBD block | HP1b chromo inh | G9a block | 12-LOX inh | JMJD2A Tudor
COc1ccc(-c2noc([C@@H]3C[C@H](NCc4ccccn4)CN3C)n2)cc1 | . | . | . | . | 77.8%[176 µM] | .
CN(Cc1ccon1)C(=O)CC1C(=O)NCCN1Cc1cccc(F)c1F (centres undefined) | -2.0% | -3.8% | 17.1% | . | 11.2% | -19.4%
CCOC(=O)Cc1csc(NS(=O)(=O)c2ccc(F)cc2)n1 | -6.4% | 21.2µM* | 7.9% | 7.2% | i | -17.1%[11.4 µM]
O=C(CC1(O)C(=O)N(CCc2ccccc2)c2ccccc21)c1ccccn1 (centres undefined) | -17.9% | -4.6% | 12.5% | ? | -2.4% | -12.8%
Cc1n[nH]c(=O)c2c(NC(=O)COC(=O)COc3cccc(Br)c3)oc(C)c12 | 0.5% | -28.5% | 54.8% | 17.8µM* | 0.6% | -12.8%
CCOC(=O)c1[nH]c2ccccc2c1NC(=S)Nc1cccc(C)c1 | ? | -24.3% | -12.8% | 39.8µM* | ? | ?
Cc1ccc(C2SCC(=O)N2Cc2ccccc2)cc1 (centres undefined) | 3.9% | -8.4% | 41.8% | 32.3% | ? | 1.7%
S=C(NCC1CCCO1)N1CCN(c2cccc(Cl)c2)CC1 (centres undefined) | -7.4% | -4.3% | 33.3% | 1.6% | 0.0% | -20.3%
COc1cccc(CNC(=O)C2CCN(S(=O)(=O)c3ccc(C)cc3)CC2)c1 | -8.1% | 2.7% | 44.0% | 11.8% | ? | -3.7%
CCOCCCNC(=O)c1ccc(-n2c(-c3ccccc3)cc3c2CCCCC3)cc1 | ? | . | 22.5% | -39.3%[59 µM] | -4.2% | -20.7%
O=C(CSc1ccccn1)Nc1ccc(F)c([N+](=O)[O-])c1 | -19.7% | -4.4% | 11.2% | 6.4% | 0.0% | -2.8%
c1coc(CN(Cc2cccs2)Cc2nnnn2C2CCCCC2)c1 | 12.0% | -3.0% | 46.3% | -10.8%[59 µM] | 425.3% | -6.3%
COc1ccc(CN2C(=O)c3cccnc3C2=O)cc1S(=O)(=O)N1CCCC(C)C1 (centres undefined) | 56.2µM* | -13.3% | 41.3% | 18.1% | 5.9% | -11.1%
Cc1ccc(S(=O)(=O)c2nc(-c3ccco3)oc2SCC(N)=O)cc1 | -10.2% | -22.7% | -24.8% | ? | ? | -24.0%
O=[N+]([O-])c1ccc2nc(SCc3cn4cccnc4n3)[nH]c2c1 | -1.0% | -5.0% | 49.2% | ? | -6.7% | 8.8%

High-throughput results from PubChem BioAssay.
